# TRHR enhancer: allosteric enhancers of human TRH receptor | P34981 | TRHR cells, fluo-8 calcium fluorescence, EC20 TRH enhancement | enhancement, % at 2 µM | 360,000 tested, 0.66% active | AID 493056; in the data active = enhancement above about 30%; also: 0% is about no effect
#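 TRHR-expressing cells loaded with fluo-8 calcium dye were read kinetically (ex 480/em 530) during compound addition, then stimulated with an EC20 of TRH (10 nM final). Enhancement of the Gq-mediated intracellular calcium response was scored.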
# TRHR ag: agonists of human TRH receptor; P34981; TRHR cells, calcium flux fluo-8, FDSS agonist mode; activation, % at 2 µM; 360,000 tested, 0.18% active; AID 493084; also: 0% is about no effect
#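 TRHR-expressing cells loaded with fluo-8 calcium dye; 23 nL library compound pin-transferred, kinetic FDSS fluorescence (Ex 480/Em 530) recorded about 180 s for agonist-induced calcium release, before a 10 nM TRH EC20 addition for potentiator mode.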
# D1 antagonist: human D1 dopamine receptor antagonism. P21728. HEK293 TREx D1 cells, calcium flux, dopamine EC80; stronger effect = lower value. activity change, negative = inhibition, % at 10 µM. 360,000 tested, 3.2% active; in the data active = activity change below about -30%; also: % is scaled to controls: 0 for no effect and ±100 for the full control effect
# Target sequence (P21728 whole entry, looked up): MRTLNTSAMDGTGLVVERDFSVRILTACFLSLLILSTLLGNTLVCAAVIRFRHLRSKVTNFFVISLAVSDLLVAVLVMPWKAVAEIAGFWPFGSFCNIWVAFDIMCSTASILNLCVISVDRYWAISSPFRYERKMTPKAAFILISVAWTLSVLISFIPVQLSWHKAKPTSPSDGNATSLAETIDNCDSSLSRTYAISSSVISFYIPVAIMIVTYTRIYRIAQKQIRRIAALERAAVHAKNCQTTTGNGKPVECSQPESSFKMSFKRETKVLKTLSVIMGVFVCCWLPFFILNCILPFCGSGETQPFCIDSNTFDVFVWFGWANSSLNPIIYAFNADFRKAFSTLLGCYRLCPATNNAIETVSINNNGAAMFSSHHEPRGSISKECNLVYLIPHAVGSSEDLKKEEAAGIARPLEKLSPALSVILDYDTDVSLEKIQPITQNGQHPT
#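 Calcium flux readout: force-coupled, inducible Hek293 Trex D1 line, cells induced overnight at 30 C with tetracycline, dye-loaded 30–90 min at RT. Antagonism scored against EC80 dopamine challenge given 180 s after compound.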
# D1 potentiator: enhances dopamine response at the human D1 receptor; AID 504651; potentiation, % at 10 µM; P21728; 360,000 tested, 0.036% active; HEK293 TREx D1 cells, calcium flux, dopamine EC20 potentiation; in the data active = potentiation above about 30%; also: 0% is about no effect
# D1 ag: activates the human D1 dopamine receptor. P21728. HEK293 T-REx D1 cells, calcium flux, agonist mode. activation, % at 2 µM. 360,000 tested, 1% active; also: 0% is about no effect
#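 Tetracycline-induced HEK293 TREx D1 cells, force-coupled to calcium signalling, were dye-loaded with a no-wash calcium kit. Compound was pin-added after a 10 s baseline. Fluorescence was read kinetically at 1 cycle/s for 180 s, with calcium rises flagged as agonism.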
# Numbers without * were called inactive; ! = not active in a repeat. Compounds with a hit are over-represented: about 4.7% of the library has one in this group of screens. Rule as the data show it, unless noted: active = activation above about 30%; inactive = the rest.
SMILES,TRHR enhancer,TRHR ag,D1 antagonist,D1 potentiator,D1 ag
COc1cccc(CN(C)CC2CCCN(CCc3ccccc3C)C2)c1 (stereo not given),-6.1,0.1,-63.4*,-2.8,4.1
CC(C)CSc1ccccc1NC(=O)c1sc2nc(-c3ccncc3)ccc2c1N,-1.5,5.0,-31.4*,-3.4,7.3
O=C(Nc1ccc(F)cc1)C1CCC(N2C(=O)c3ccccc3C2=O)CC1 (stereo not given),-0.6,0.6,-30.2*,0.2,6.7
COc1ccccc1-c1noc(-c2ccccc2)n1,-1.7,-2.0,18.0,4.2,-0.9
C=CCN1C2CCCC1CC(NC(=S)Nc1ccc(Cl)cc1)C2 (stereo not given),2.5,2.2,-84.4*,-1.3,22.7
CCc1ccccc1NC(=O)Nc1nnc(N(C)Cc2ccccc2)s1,-6.2,-0.2,-16.9,-3.0,-1.4
OCCN(CCO)CC(O)Cn1c2ccccc2c2ccccc21 (stereo not given),6.0,-0.1,11.0,1.4,3.2
O=C(NC1CCCCC1)N(Cc1nc2ccccc2c(=O)[nH]1)C1CCCC1,-9.3,-1.2,-64.2*,4.5,0.4
CCCCOc1ccc(OC(=O)c2sc3ncn(Cc4cccc(F)c4)c(=O)c3c2C)cc1,9.9,0.4,-9.6,-1.3,8.5
Cc1ccc(CNC(=O)c2ccc3c(c2)NC(=O)C(CS(=O)(=O)Cc2ccc(F)cc2)N3)cc1 (stereo not given),20.1,1.0,-7.0,-5.8,2.8
Cc1cc(OCC(=O)N2CCN(c3ccccc3)CC2)c2c(C)cc(=O)oc2c1,-1.9,0.0,13.2,1.4,1.2
CCOC(=O)c1[nH]c2ccccc2c1NC(=O)c1cc(OC)cc(OC)c1,-0.6,-0.3,-10.6,1.2,1.7
N#C/C(=C\C1CC=CCC1)c1nc2ccccc2[nH]1 (stereo not given),-6.3,-0.3,-35.1*,-10.5,22.1
CCN(CC)c1ccc(NC(=O)CN2C(=O)c3cccnc3Oc3ccccc32)c(C)c1,-0.9,-1.0,-15.1,-4.7,0.8
O=C(O)c1cccc(NC(=O)c2cccc(S(=O)(=O)Nc3cccc([N+](=O)[O-])c3)c2)c1,-4.7,0.5,-0.6,16.5,0.2
CCS(=O)(=O)c1ncc(Cl)c(C(=O)Nc2ccc(S(=O)(=O)N3CCC(C)CC3)cc2)n1,18.9,0.1,-65.5*,-12.6,1.8
O=C(Nc1ccc(S(=O)(=O)Nc2nccs2)cc1)c1cccc(F)c1,1.7,0.7,-46.7*,-2.7,5.5
CC(C)Oc1ccc(C(CCN)C2CCCCC2)cc1 (stereo not given),1.9,18.2,39.7,12.0,102.3*
O=C(Cc1ccccc1)NNS(=O)(=O)c1ccccc1[N+](=O)[O-],9.0,-0.2,0.4,-3.4,-3.4
CCOCCCn1c(SCC(=O)Nc2cccc(OC)c2)nc2ccccc2c1=O,-7.0,-0.6,-46.2*!,-3.5,1.5
O=C(Nc1ccccc1)c1cccc(S(=O)(=O)Oc2ccc([N+](=O)[O-])cc2)c1,2.9,-1.9,-30.2*,-4.7,17.7
Cc1ccc(Cl)cc1NC(=O)c1sc2nc(C)c(C)c(C)c2c1N,-3.1,0.4,-9.0,-0.8,-0.2
COc1cccc(C(=O)Nc2ccccc2OCc2cc(=O)n3ccccc3n2)c1,-1.8,-0.1,-33.8*,-0.7,1.5
CC(=O)c1cccc(NC(=O)c2cc(C(C)C)on2)c1,1.9,0.1,-36.1*,0.5,3.4
CCC(C(=O)Nc1ccc(C(=O)OC)cc1)n1nc(-c2ccc(C)cc2)c2c(c1=O)CCCC2 (stereo not given),5.8,0.1,6.5,-2.2,2.2
COc1ccc(Nc2cc(C)nc(NCc3ccccc3)n2)cc1,-0.3,-0.7,1.2,-2.8,17.8
Cc1cc2c3nonc3ccc2n1C,-11.1,0.1,-34.0*,-2.6,1.5
CSc1nc2ccc(S(=O)(=O)Nc3c(C)n(C)n(-c4ccccc4)c3=O)cc2s1,2.2,0.1,-90.6*,-6.8,0.3
CCC(Sc1ncc(S(=O)(=O)c2ccc(C)cc2)c(=O)[nH]1)C(=O)Nc1cc(C)ccc1C (stereo not given),11.9,-0.2,4.8,-2.6,0.2
Cc1ccc(NC(=O)c2ccc(C)c(S(=O)(=O)N3CCCCCC3)c2)cc1,-6.3,1.4,2.1,-4.8,8.0

# High-throughput results from PubChem BioAssay.
